From PubChem BioAssay AID2284386 (EPA ToxCast)
The source made the active and inactive calls. Rule for the calls: active = hit-call score of the fitted dose curve at least 0.9, where 1 is the maximum; inactive = score below 0.9.

These compounds were tested against Peroxisome proliferator-activated receptor gamma (Homo sapiens) (UniProt P37231) (assay: ERF_FR_NR_COA_hPPARG: Eurofins (ERF) Nuclear Receptor (NR) Functional Coactivator Assay for human Peroxisome Proliferator-activated Receptor gamma (PPARg) Agonism, conducted at France lab site).
Experimental: ERF_FR_NR_COA_hPPARG is a biochemical, single-readout assay that uses extracted gene-proteins in a cell-free assay. Measurements were taken 2 hours after chemical dosing in a 384-well plate. See PPARgamma Human NHR Functional Agonist Coactivator Assay, Cerep.ERF_FR_NR_COA_hPPARG is an assay component calculated from the ERF_FR_NR_COA_hPPARG assay. It is designed to measure FRET using a type of binding reporter as detected by fluorescence intensity of Rosiglitazone with fluorimetry technology.Data from the assay component ERF_FR_NR_COA_hPPARG was analyzed at the assay endpoint, ERF_FR_NR_COA_hPPARG, in the positive analysis fitting direction relative to DMSO as the negative control and baseline of activity. Using a type of binding reporter, gain-of-signal activity can be used to understand changes in binding as they relate to gene PPARG. To generalize the intended target to other relatable targets, this assay endpoint is annotated to the nuclear receptor intended target family, where the subfamily is non-steroidal.
Test compound and/or vehicle is incubated with the 2 nM receptors and coactivator peptide for 180 minutes at room temperature. Determination of the amount of complex formed is read spectrofluorimetrically (excitation: 337 nm, emission: 520/490 nm). Test compound-induced increase fluorescence by 50 percent or more (>/=50%) relative to 1 uM GW1929 response indicates possible PPARgamma receptor agonist activity. Test compound-induced inhibition of 5 nM GW1929-induced fluorescence response by 50 percent or more (>/=50%) indicates receptor antagonist activity.

Sequence of Peroxisome proliferator-activated receptor gamma (Homo sapiens) (P37231 whole entry, looked up): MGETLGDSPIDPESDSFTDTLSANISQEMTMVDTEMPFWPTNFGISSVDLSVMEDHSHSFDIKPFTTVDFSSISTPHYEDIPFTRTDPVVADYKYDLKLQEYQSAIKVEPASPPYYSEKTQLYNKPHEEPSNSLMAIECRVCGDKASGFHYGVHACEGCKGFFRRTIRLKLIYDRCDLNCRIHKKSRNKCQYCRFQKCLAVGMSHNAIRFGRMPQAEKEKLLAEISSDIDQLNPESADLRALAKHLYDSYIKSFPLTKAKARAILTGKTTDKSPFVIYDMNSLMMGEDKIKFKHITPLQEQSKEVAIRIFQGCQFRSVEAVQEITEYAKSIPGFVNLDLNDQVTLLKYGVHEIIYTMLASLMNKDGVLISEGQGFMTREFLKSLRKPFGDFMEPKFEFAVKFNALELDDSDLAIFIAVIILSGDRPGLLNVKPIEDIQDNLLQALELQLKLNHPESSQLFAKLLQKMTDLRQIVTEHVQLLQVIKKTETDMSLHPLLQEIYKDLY

outcome, inactive:
O=C(CC(=O)C(F)(F)C(F)(F)C(F)(F)F)c1cccs1
O=C(O)CCC(F)(F)C(F)(F)C(F)(F)F
NC(=O)c1nc(-c2cccc(-c3cc(F)ccc3OCC(F)(F)C(F)(F)F)c2)n[nH]1
